# Values joined by “and” are separate entries in the source; they are usually repeats but may differ in a detail not shown here. Equal entries are not always repeated. About 2,000 (36%) of roughly 5,500 compounds were called active. Another 18% or so got no clear call; they are omitted. Some of the results follow. Values without a mark were called inactive. Cut-off read from the data, not from the text of the source: active = normalized growth mostly below about 0.91 (no sharp cut-off); inconclusive = no clear call, values can overlap the other calls; inactive = mostly above about 0.92.
# Assay: chemical genetic growth profiling, strain panel (AID 1159580);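 note: tested at 20 µM; growth read once vehicle control cultures reached saturation at 30 °C; 1 = growth at the plate median or of vehicle wells; lower values mean less growth of the strain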
# Details: S. cerevisiae deletion strains, growth OD
compound,measurement,setting,value
C=CC(C1=CC(=O)C(OC)=CC1=O)c1ccc(OC)cc1 (stereo unspecified),normalized growth,"locus YAL013W, strain DEP1, stronger effect = lower value",0.956
same,normalized growth,"locus YAL021C, strain ccr4, stronger effect = lower value",0.873 (active)
same,normalized growth,"locus YAL026C, strain drs2, stronger effect = lower value",0.765 (active)
same,normalized growth,"locus YAL030W, strain snc1, stronger effect = lower value",0.893 (active)
same,normalized growth,"locus YBL061C, strain skt5, stronger effect = lower value",0.872 (active)
same,normalized growth,"locus YBR009C, strain hhf1, stronger effect = lower value",0.661 (active)
same,normalized growth,"locus YBR021W, strain FUR4, stronger effect = lower value",0.957
same,normalized growth,"locus YBR023C, strain chs3, stronger effect = lower value",0.853 (active)
same,normalized growth,"locus YBR171W, strain sec66, stronger effect = lower value",0.983
same,normalized growth,"locus YBR229C, strain ROT2, stronger effect = lower value",0.968
same,normalized growth,"locus YBR231C, strain swc5, stronger effect = lower value",0.854 (active)
same,normalized growth,"locus YBR279W, strain paf1, stronger effect = lower value",0.883 (active)
same,normalized growth,"locus YCL011C, strain gbp2, stronger effect = lower value",0.857 (active)
same,normalized growth,"locus YCL016C, strain dcc1, stronger effect = lower value",0.81 (active)
same,normalized growth,"locus YCL029C, strain bik1, stronger effect = lower value",0.917
same,normalized growth,"locus YCL061C, strain MRC1, stronger effect = lower value",0.981
same,normalized growth,"locus YCL069W, strain vba3, stronger effect = lower value",0.911 (active)
same,normalized growth,"locus YCR088W, strain abp1, stronger effect = lower value",0.983
same,normalized growth,"locus YDL005C, strain med2, stronger effect = lower value",1.01
same,normalized growth,"locus YDL035C, strain GPR1, stronger effect = lower value",0.896
same,normalized growth,"locus YDL040C, strain nat1, stronger effect = lower value",0.975
same,normalized growth,"locus YDL074C, strain BRE1, stronger effect = lower value",0.827
same,normalized growth,"locus YDL101C, strain DUN1, stronger effect = lower value",0.939
same,normalized growth,"locus YDL134C, strain PPH21, stronger effect = lower value",0.961
same,normalized growth,"locus YDL185W, strain tfp1, stronger effect = lower value",0.976
same,normalized growth,"locus YDL192W, strain arf1, stronger effect = lower value",0.871 (active)
same,normalized growth,"locus YDR001C, strain nth1, stronger effect = lower value",0.982
same,normalized growth,"locus YDR069C, strain doa4, stronger effect = lower value",0.889 (active)
same,normalized growth,"locus YDR101C, strain arx1, stronger effect = lower value",0.906 (active)
same,normalized growth,"locus YDR137W, strain rgp1, stronger effect = lower value",0.596 (active)
same,normalized growth,"locus YDR150W, strain NUM1, stronger effect = lower value",0.985
same,normalized growth,"locus YDR159W, strain sac3, stronger effect = lower value",0.813 (active)
same,normalized growth,"locus YDR162C, strain NBP2, stronger effect = lower value",0.801 (active)
same,normalized growth,"locus YDR195W, strain ref2",1.16 [resistant] (active)
same,normalized growth,"locus YDR297W, strain sur2, stronger effect = lower value",0.934
same,normalized growth,"locus YDR318W, strain mcm21, stronger effect = lower value",0.843 (active)
same,normalized growth,"locus YDR334W, strain swr1, stronger effect = lower value",0.918
same,normalized growth,"locus YDR335W, strain msn5, stronger effect = lower value",0.94
same,normalized growth,"locus YDR388W, stronger effect = lower value",0.601 (active)
same,normalized growth,"locus YDR392W, strain spt3, stronger effect = lower value",0.23 (active)
same,normalized growth,"locus YDR502C, strain sam2, stronger effect = lower value",0.893 (active)
same,normalized growth,"locus YEL003W, strain gim4, stronger effect = lower value",0.803 (active)
same,normalized growth,"locus YEL037C, strain rad23, stronger effect = lower value",0.946
same,normalized growth,"locus YEL061C, strain CIN8 (second series), stronger effect = lower value",0.876 (active)
same,normalized growth,"locus YEL061C, strain CIN8, stronger effect = lower value",0.982
same,normalized growth,"locus YER015W, strain faa2, stronger effect = lower value",0.906 (active)
same,normalized growth,"locus YER016W, strain bim1, stronger effect = lower value",0.912 (active)
same,normalized growth,"locus YER110C, stronger effect = lower value",0.905
same,normalized growth,"locus YER111C, strain swi4, stronger effect = lower value",0.984
same,normalized growth,"locus YER155C, strain BEM2 (second series), stronger effect = lower value",0.476 (active)
same,normalized growth,"locus YER155C, strain BEM2, stronger effect = lower value",0.973
same,normalized growth,"locus YER167W, strain BCK2, stronger effect = lower value",0.829 (active)
same,normalized growth,"locus YFR010W, strain ubp6, stronger effect = lower value",0.887 (active)
same,normalized growth,"locus YGL078C, strain dbp3, stronger effect = lower value",0.978
same,normalized growth,"locus YGL086W, strain mad1, stronger effect = lower value",0.87 (active)
same,normalized growth,"locus YGL167C, strain pmr1, stronger effect = lower value",0.978
same,normalized growth,"locus YGL173C, strain kem1, stronger effect = lower value",0.853 (active)
same,normalized growth,"locus YGL227W, strain vid30, stronger effect = lower value",0.993
same,normalized growth,"locus YGL240W, strain doc1, stronger effect = lower value",0.743 (active)
same,normalized growth,"locus YGL248W, strain PDE1, stronger effect = lower value",0.948
same,normalized growth,"locus YGL253W, strain hxk2, stronger effect = lower value",0.813 (active)
same,normalized growth,"locus YGR078C, strain PAC10, stronger effect = lower value",0.875
same,normalized growth,"locus YGR135W, strain pre9, stronger effect = lower value",0.856 (active)
same,normalized growth,"locus YGR229C, strain SMI1, stronger effect = lower value",0.812
same,normalized growth,"locus YGR252W, strain gcn5, stronger effect = lower value",0.77
same,normalized growth,"locus YHR013C, strain ard1, stronger effect = lower value",0.6 (active)
same,normalized growth,"locus YHR027C, strain rpn1, stronger effect = lower value",0.948
same,normalized growth,"locus YHR030C, strain SLT2, stronger effect = lower value",0.957 and 1
same,normalized growth,"locus YHR079C, strain IRE1 (second series), stronger effect = lower value",0.893 (active)
same,normalized growth,"locus YHR079C, strain IRE1, stronger effect = lower value",1.03
same,normalized growth,"locus YHR094C, strain hxt1, stronger effect = lower value",0.947
same,normalized growth,"locus YHR129C, strain ARP1, stronger effect = lower value",0.939
same,normalized growth,"locus YHR142W, strain chs7, stronger effect = lower value",0.637 (active)
same,normalized growth,"locus YHR200W, strain rpn10, stronger effect = lower value",0.907 (active)
same,normalized growth,"locus YIL066C, strain RNR3, stronger effect = lower value",0.879
same,normalized growth,"locus YIL073C, strain SPO22, stronger effect = lower value",0.929
same,normalized growth,"locus YIL125W, strain kgd1, stronger effect = lower value",0.952
same,normalized growth,"locus YIR030C, strain dcg1, stronger effect = lower value",0.882 (active)
same,normalized growth,"locus YJL092W, strain hpr5, stronger effect = lower value",0.948
same,normalized growth,"locus YJL095W, strain BCK1 (second series), stronger effect = lower value",0.809 (active)
same,normalized growth,"locus YJL095W, strain BCK1, stronger effect = lower value",0.894 and 1.04
same,normalized growth,"locus YJL115W, strain asf1, stronger effect = lower value",0.973
same,normalized growth,"locus YJL129C, strain trk1, stronger effect = lower value",0.868 (active)
same,normalized growth,"locus YJL134W, strain LCB3, stronger effect = lower value",0.967
same,normalized growth,"locus YJL154C, strain vps35, stronger effect = lower value",0.96
same,normalized growth,"locus YJL164C, strain tpk1, stronger effect = lower value",0.759 (active)
same,normalized growth,"locus YJL166W, strain qcr8, stronger effect = lower value",0.588 (active)
same,normalized growth,"locus YJL168C, strain set2, stronger effect = lower value",0.947
same,normalized growth,"locus YJL187C, strain SWE1 (second series), stronger effect = lower value",0.933
same,normalized growth,"locus YJL187C, strain SWE1, stronger effect = lower value",0.841 (active)
same,normalized growth,"locus YJR043C, strain POL32, stronger effect = lower value",0.832 (active)

# — PubChem BioAssay AID1159580 (chemical genetic matrix, 2015)
